These molecules were tested against Tyrosine-protein kinase receptor UFO (Homo sapiens) (UniProt P30530). Settings: at 1 µM.
Tyrosine-protein kinase receptor UFO (Homo sapiens), sequence (P30530 whole entry): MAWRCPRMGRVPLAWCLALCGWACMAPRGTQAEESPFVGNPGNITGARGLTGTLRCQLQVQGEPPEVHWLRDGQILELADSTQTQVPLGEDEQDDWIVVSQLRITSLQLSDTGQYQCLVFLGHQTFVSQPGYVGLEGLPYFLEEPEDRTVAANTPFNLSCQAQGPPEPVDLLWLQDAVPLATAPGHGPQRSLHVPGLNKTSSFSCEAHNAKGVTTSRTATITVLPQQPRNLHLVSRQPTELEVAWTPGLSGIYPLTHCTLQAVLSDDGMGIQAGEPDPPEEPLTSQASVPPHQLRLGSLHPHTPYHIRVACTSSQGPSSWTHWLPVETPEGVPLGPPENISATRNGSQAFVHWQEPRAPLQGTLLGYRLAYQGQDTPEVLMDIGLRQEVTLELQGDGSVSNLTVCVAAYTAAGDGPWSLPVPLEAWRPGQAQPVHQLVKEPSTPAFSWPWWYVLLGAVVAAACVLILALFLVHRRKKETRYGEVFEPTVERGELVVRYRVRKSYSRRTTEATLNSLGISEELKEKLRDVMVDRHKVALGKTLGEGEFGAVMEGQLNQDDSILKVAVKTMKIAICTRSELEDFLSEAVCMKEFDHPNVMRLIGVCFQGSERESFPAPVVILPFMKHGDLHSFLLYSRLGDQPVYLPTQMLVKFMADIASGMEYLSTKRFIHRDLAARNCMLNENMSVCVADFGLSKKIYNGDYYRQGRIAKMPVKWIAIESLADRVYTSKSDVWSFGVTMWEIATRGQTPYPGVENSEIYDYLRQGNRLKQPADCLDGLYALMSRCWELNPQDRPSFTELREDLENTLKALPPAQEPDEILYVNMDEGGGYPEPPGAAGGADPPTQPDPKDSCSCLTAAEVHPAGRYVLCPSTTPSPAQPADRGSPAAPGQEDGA

SMILES | inhibition
O=C(Nc1n[nH]c2cc(-c3ccc(F)cc3)ccc12)C1CC1 | -2.92%
CNC(=O)c1cccc(C#Cc2cncnc2Nc2ccc(OCc3cccc(F)c3)c(Cl)c2)c1 | -0.81%
COc1cccc(-c2c[nH]c3c(N/N=C/c4ccncc4)ncnc23)c1 | 3.21%
CCn1c(-c2nonc2N)nc2cnc(Oc3cccc(NC(=O)c4ccc(N(C)C)cc4)c3)cc21 | -3.3%
COc1ccc(-c2cc3c(N)ncnc3o2)cc1 | 2.96%
c1ccc(-c2nc3n(c2-c2ccc4c(c2)OCO4)CCC3)nc1 | -5.46%
FC(F)(F)c1cccc(-c2nn3ncccc3c2-c2ccnc(Nc3ccc4c(c3)OCCO4)n2)c1 | -1.04%
CC(C)COC(=O)c1ccc2c(c1)/C(=C/Nc1ccc(S(N)(=O)=O)cc1)C(=O)N2 | 13.2%
COc1ccc(-c2nn3ncccc3c2-c2ccnc(Nc3ccc4c(c3)OCCO4)n2)cc1 | 8.45%
CN1CCC(n2cnc(-c3ccc(F)cc3)c2-c2ccnc(N)n2)CC1 | 0.24%
N#Cc1c(NC(=O)c2ccc(F)cc2)sc2c1CCCC2 | -1.26%
COC(=O)Nc1nc2ccc(S(=O)(=O)c3ccc(NC(=O)Nc4cc(C(F)(F)F)ccc4F)cc3)cc2[nH]1 | -1.71%
NS(=O)(=O)c1ccc(N/N=C2\C(=O)Nc3ccc4ncccc4c32)cc1 | 36.8%
[O-][S+]1CCN(Cc2ccc(-c3ccc4ncnc(Nc5ccc(OCc6cccc(F)c6)c(Cl)c5)c4c3)o2)CC1 | -4.13%
Cc1cccc2c1NC(=O)/C2=N\Nc1ccc(S(N)(=O)=O)cc1 | -0.34%
CS(=O)(=O)CCNCc1ccc(-c2ccc3ncnc(Nc4ccc(OCc5ccccc5)c(C(F)(F)F)c4)c3c2)o1 | -6.09%
CC(=O)Nc1cccc(C#Cc2cncnc2Nc2ccc(OCc3cccc(F)c3)c(Cl)c2)c1 | 1.6%

SMILES | inhibition
Nc1nc(-c2cccc(Cl)c2)c(-c2ccc3ncccc3n2)s1 | -8.66%
CNC(=O)c1cncc(/C=C/c2ccccc2Cl)c1 | -0.52%
CCn1c(-c2nonc2N)nc2c(C#CC(C)(C)O)ncc(OC3CCNCC3)c21 | -4.23%
CCn1c(-c2nonc2N)nc2ccccc21 | 0.96%
Cc1ccc(O)cc1Nc1ccnc2cc(-c3ccccn3)ccc12 | -6.05%
Nc1ncc(-c2cccc(S(N)(=O)=O)c2)c2scc(-c3ccc(F)c(Cl)c3)c12 | -2.44%
COc1cc2c(cc1Nc1nc(Nc3ccsc3C(N)=O)c3cc[nH]c3n1)N(C(=O)CN(C)C)CCC2(C)C | 85.5%
COc1ccc2[nH]c3c4[nH]c5ccc(OC)cc5c4c4c(c3c2c1)C(=O)NC4=O | 40%
Fc1ccc(-c2nn3ccccc3c2-c2ccncc2)cc1 | 0.78%
COc1ccc(-c2cc(-c3c[nH]nc3-c3ccccn3)ccn2)cc1 | -5.64%
c1cc(-c2cnn3nc(N4CCOCC4)ccc23)nc(NC2CC2)n1 | -5.65%
NS(=O)(=O)c1ccc(Nc2ncc(-c3ccccc3)o2)cc1 | -3.58%
CCN(CC)S(=O)(=O)c1ccc(OC)c(Nc2ncc(-c3ccccc3)o2)c1 | -0.53%
CC(=O)NCc1cccc(C#Cc2cncnc2Nc2ccc(OCc3cccc(F)c3)c(Cl)c2)c1 | 0.14%
COc1ccc(-c2oc3ncnc(N)c3c2-c2ccc(NC(=O)Nc3cc(C(F)(F)F)ccc3F)cc2)cc1 | 82.1%
CCn1cc(-c2ccnc3[nH]ccc23)c(-c2cccc(NC(=O)Nc3ccc(OCc4ccccc4)cc3)c2)n1 | 0.9%

Each molecule was assayed against Tyrosine-protein kinase Blk (Homo sapiens) (UniProt P51451). Settings: at 0.1 µM.
Tyrosine-protein kinase Blk (Homo sapiens), sequence (P51451 2-505 limits assumed): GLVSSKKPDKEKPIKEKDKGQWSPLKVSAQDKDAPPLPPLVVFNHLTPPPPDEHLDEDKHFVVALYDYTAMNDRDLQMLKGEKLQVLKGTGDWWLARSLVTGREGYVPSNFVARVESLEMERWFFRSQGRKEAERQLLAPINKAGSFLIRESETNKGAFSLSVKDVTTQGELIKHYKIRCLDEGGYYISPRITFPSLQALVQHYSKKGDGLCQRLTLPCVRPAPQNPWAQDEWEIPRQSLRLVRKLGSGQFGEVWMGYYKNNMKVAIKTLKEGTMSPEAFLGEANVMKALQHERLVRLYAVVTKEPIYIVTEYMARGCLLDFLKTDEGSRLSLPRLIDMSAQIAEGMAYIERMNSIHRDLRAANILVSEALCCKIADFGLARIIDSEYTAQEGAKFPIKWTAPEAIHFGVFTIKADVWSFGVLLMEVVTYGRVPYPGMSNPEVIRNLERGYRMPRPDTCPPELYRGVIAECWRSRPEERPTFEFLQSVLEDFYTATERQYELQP

SMILES | inhibition
O=C(Nc1n[nH]c2cc(-c3ccc(F)cc3)ccc12)C1CC1 | 1.55%
CNC(=O)c1cccc(C#Cc2cncnc2Nc2ccc(OCc3cccc(F)c3)c(Cl)c2)c1 | 1.53%
COc1cccc(-c2c[nH]c3c(N/N=C/c4ccncc4)ncnc23)c1 | 7.63%
CCn1c(-c2nonc2N)nc2cnc(Oc3cccc(NC(=O)c4ccc(N(C)C)cc4)c3)cc21 | 0.9%
COc1ccc(-c2cc3c(N)ncnc3o2)cc1 | 0.55%
c1ccc(-c2nc3n(c2-c2ccc4c(c2)OCO4)CCC3)nc1 | 0.54%
FC(F)(F)c1cccc(-c2nn3ncccc3c2-c2ccnc(Nc3ccc4c(c3)OCCO4)n2)c1 | 4.81%
CC(C)COC(=O)c1ccc2c(c1)/C(=C/Nc1ccc(S(N)(=O)=O)cc1)C(=O)N2 | 1.11%
COc1ccc(-c2nn3ncccc3c2-c2ccnc(Nc3ccc4c(c3)OCCO4)n2)cc1 | 5.51%
CN1CCC(n2cnc(-c3ccc(F)cc3)c2-c2ccnc(N)n2)CC1 | 1.67%
N#Cc1c(NC(=O)c2ccc(F)cc2)sc2c1CCCC2 | 0.68%
COC(=O)Nc1nc2ccc(S(=O)(=O)c3ccc(NC(=O)Nc4cc(C(F)(F)F)ccc4F)cc3)cc2[nH]1 | 1.71%
NS(=O)(=O)c1ccc(N/N=C2\C(=O)Nc3ccc4ncccc4c32)cc1 | 8.45%
[O-][S+]1CCN(Cc2ccc(-c3ccc4ncnc(Nc5ccc(OCc6cccc(F)c6)c(Cl)c5)c4c3)o2)CC1 | 1.74%
Cc1cccc2c1NC(=O)/C2=N\Nc1ccc(S(N)(=O)=O)cc1 | 1.72%
CS(=O)(=O)CCNCc1ccc(-c2ccc3ncnc(Nc4ccc(OCc5ccccc5)c(C(F)(F)F)c4)c3c2)o1 | 3.53%
CC(=O)Nc1cccc(C#Cc2cncnc2Nc2ccc(OCc3cccc(F)c3)c(Cl)c2)c1 | 2.4%

SMILES | inhibition
Nc1nc(-c2cccc(Cl)c2)c(-c2ccc3ncccc3n2)s1 | 3.51%
CNC(=O)c1cncc(/C=C/c2ccccc2Cl)c1 | 3.84%
CCn1c(-c2nonc2N)nc2c(C#CC(C)(C)O)ncc(OC3CCNCC3)c21 | 2.38%
CCn1c(-c2nonc2N)nc2ccccc21 | 1.38%
Cc1ccc(O)cc1Nc1ccnc2cc(-c3ccccn3)ccc12 | 12.5%
Nc1ncc(-c2cccc(S(N)(=O)=O)c2)c2scc(-c3ccc(F)c(Cl)c3)c12 | 5.6%
COc1cc2c(cc1Nc1nc(Nc3ccsc3C(N)=O)c3cc[nH]c3n1)N(C(=O)CN(C)C)CCC2(C)C | 3.19%
COc1ccc2[nH]c3c4[nH]c5ccc(OC)cc5c4c4c(c3c2c1)C(=O)NC4=O | 6.14%
Fc1ccc(-c2nn3ccccc3c2-c2ccncc2)cc1 | 0.92%
COc1ccc(-c2cc(-c3c[nH]nc3-c3ccccn3)ccn2)cc1 | 4.09%
c1cc(-c2cnn3nc(N4CCOCC4)ccc23)nc(NC2CC2)n1 | 2.34%
NS(=O)(=O)c1ccc(Nc2ncc(-c3ccccc3)o2)cc1 | 2.41%
CCN(CC)S(=O)(=O)c1ccc(OC)c(Nc2ncc(-c3ccccc3)o2)c1 | 3.51%
CC(=O)NCc1cccc(C#Cc2cncnc2Nc2ccc(OCc3cccc(F)c3)c(Cl)c2)c1 | -0.03%
COc1ccc(-c2oc3ncnc(N)c3c2-c2ccc(NC(=O)Nc3cc(C(F)(F)F)ccc3F)cc2)cc1 | 5.14%
CCn1cc(-c2ccnc3[nH]ccc23)c(-c2cccc(NC(=O)Nc3ccc(OCc4ccccc4)cc3)c2)n1 | 2.54%

Reference: ChEMBL document CHEMBL1961873, “Compounds: GSK PKIS; Assays: Nanosyn kinase panel” (2012)
